From the supplement of paper PMC4466140

Columns and labels:
Assay in all cases: SPOT peptide array binding signal intensity (averaged, normalized) (arbitrary units (background-subtracted, floor 0; scale differs between SH3 domains)); higher = stronger binding of the SH3 domain to the peptide
AgAbp1 = biological target: AgAbp1
Method in brief: (§1)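 Cellulose membranes carried synthetic 15-mer peptides with cysteines swapped for serines. These were incubated overnight at 4°C with 10 μg/ml of GST-fused SH3 domains from four yeast species in TBS-based blocking buffer. Binding signal, detected with anti-GST antibody and quantified in Genespotter, is the normalized, background-subtracted spot intensity averaged over replicates, in arbitrary units specific to each domain.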

AgBbc1 = biological target: AgBbc1
Method in brief: as §1

AgBem1-D1 = biological target: AgBem1-D1
Method in brief: as §1

AgBzz1-D1 = biological target: AgBzz1-D1
Method in brief: as §1

AgBzz1-D2 = biological target: AgBzz1-D2
Method in brief: as §1

AgCyk3 = biological target: AgCyk3
Method in brief: as §1

AgFus1 = biological target: AgFus1
Method in brief: as §1

AgHof1 = biological target: AgHof1
Method in brief: as §1

AgHse1 = biological target: AgHse1
Method in brief: as §1

AgLsb1 = biological target: AgLsb1
Method in brief: as §1

AgLsb4 = biological target: AgLsb4
Method in brief: as §1

AgMyo5 = biological target: AgMyo5
Method in brief: as §1

AgNbp2 = biological target: AgNbp2
Method in brief: as §1

AgRvs167 = biological target: AgRvs167
Method in brief: as §1

AgSho1 = biological target: AgSho1
Method in brief: as §1

AgSla1-D1-D2 = biological target: AgSla1-D1-D2
Method in brief: as §1

AgSla1-D3 = biological target: AgSla1-D3
Method in brief: as §1

CaAbp1-D1 = biological target: CaAbp1-D1
Method in brief: as §1

CaAbp1-D2 = biological target: CaAbp1-D2
Method in brief: as §1

CaBbc1 = biological target: CaBbc1
Method in brief: as §1

CaBem1-D1 = biological target: CaBem1-D1
Method in brief: as §1

CaBzz1-D1 = biological target: CaBzz1-D1
Method in brief: as §1

CaBzz1-D2 = biological target: CaBzz1-D2
Method in brief: as §1

CaCyk3 = biological target: CaCyk3
Method in brief: as §1

CaFus1 = biological target: CaFus1
Method in brief: as §1

CaHof1 = biological target: CaHof1
Method in brief: as §1

CaHse1 = biological target: CaHse1
Method in brief: as §1

CaLsb1 = biological target: CaLsb1
Method in brief: as §1

CaLsb4 = biological target: CaLsb4
Method in brief: as §1

CaMyo5 = biological target: CaMyo5
Method in brief: as §1

CaNbp2 = biological target: CaNbp2
Method in brief: as §1

CaRvs167 = biological target: CaRvs167
Method in brief: as §1

CaRvs167-3 = biological target: CaRvs167-3
Method in brief: as §1

CaSho1 = biological target: CaSho1
Method in brief: as §1

CaSla1-D1-D2 = biological target: CaSla1-D1-D2
Method in brief: as §1

CaSla1-D3 = biological target: CaSla1-D3
Method in brief: as §1

ScAbp1 = biological target: ScAbp1
Method in brief: as §1

ScBbc1 = biological target: ScBbc1
Method in brief: as §1

ScBem1-D1 = biological target: ScBem1-D1
Method in brief: as §1

ScBzz1-D1 = biological target: ScBzz1-D1
Method in brief: as §1

ScBzz1-D2 = biological target: ScBzz1-D2
Method in brief: as §1

ScCyk3 = biological target: ScCyk3
Method in brief: as §1

ScFus1 = biological target: ScFus1
Method in brief: as §1

ScHof1 = biological target: ScHof1
Method in brief: as §1

ScHse1 = biological target: ScHse1
Method in brief: as §1

ScLsb1 = biological target: ScLsb1
Method in brief: as §1

ScLsb2 = biological target: ScLsb2
Method in brief: as §1

ScLsb3 = biological target: ScLsb3
Method in brief: as §1

ScLsb4 = biological target: ScLsb4
Method in brief: as §1

ScMyo3 = biological target: ScMyo3
Method in brief: as §1

ScMyo5 = biological target: ScMyo5
Method in brief: as §1

ScNbp2 = biological target: ScNbp2
Method in brief: as §1

ScPex13 = biological target: ScPex13
Method in brief: as §1

ScRvs167 = biological target: ScRvs167
Method in brief: as §1

ScSho1 = biological target: ScSho1
Method in brief: as §1

ScSla1-D1-D2 = biological target: ScSla1-D1-D2
Method in brief: as §1

ScSla1-D3 = biological target: ScSla1-D3
Method in brief: as §1

SpAbp1-D1 = biological target: SpAbp1-D1
Method in brief: as §1

SpBbc1 = biological target: SpBbc1
Method in brief: as §1

SpBzz1-D1 = biological target: SpBzz1-D1
Method in brief: as §1

SpBzz1-D2 = biological target: SpBzz1-D2
Method in brief: as §1

SpCyk3 = biological target: SpCyk3
Method in brief: as §1

SpHof1 = biological target: SpHof1
Method in brief: as §1

SpHof1-2 = biological target: SpHof1-2
Method in brief: as §1

SpHof1-3 = biological target: SpHof1-3
Method in brief: as §1

SpHse1 = biological target: SpHse1
Method in brief: as §1

SpLsb1 = biological target: SpLsb1
Method in brief: as §1

SpLsb4 = biological target: SpLsb4
Method in brief: as §1

SpMyo1 = biological target: SpMyo1
Method in brief: as §1

SpNbp2 = biological target: SpNbp2
Method in brief: as §1

SpPex13 = biological target: SpPex13
Method in brief: as §1

SpRvs167 = biological target: SpRvs167
Method in brief: as §1

SpSla1-D1-D2 = biological target: SpSla1-D1-D2
Method in brief: as §1

SpSla1-D3 = biological target: SpSla1-D3
Method in brief: as §1

Binder: GSKSGPPPRPKKPST
- SPOT peptide array binding signal intensity (AgAbp1): 94
- SPOT peptide array binding signal intensity (AgBbc1): 780
- SPOT peptide array binding signal intensity (AgBem1-D1): 66.5
- SPOT peptide array binding signal intensity (AgBzz1-D1): 524
- SPOT peptide array binding signal intensity (AgBzz1-D2): 102
- SPOT peptide array binding signal intensity (AgCyk3): ≤ 0
- SPOT peptide array binding signal intensity (AgFus1): 23
- SPOT peptide array binding signal intensity (AgHof1): 39.2
- SPOT peptide array binding signal intensity (AgHse1): ≤ 0
- SPOT peptide array binding signal intensity (AgLsb1): ≤ 0
- SPOT peptide array binding signal intensity (AgLsb4): ≤ 0
- SPOT peptide array binding signal intensity (AgMyo5): 0.25
- SPOT peptide array binding signal intensity (AgNbp2): 37
- SPOT peptide array binding signal intensity (AgRvs167): ≤ 0
- SPOT peptide array binding signal intensity (AgSho1): 20
- SPOT peptide array binding signal intensity (AgSla1-D1-D2): 9
- SPOT peptide array binding signal intensity (AgSla1-D3): 7.5
- SPOT peptide array binding signal intensity (CaAbp1-D1): 328
- SPOT peptide array binding signal intensity (CaAbp1-D2): 189
- SPOT peptide array binding signal intensity (CaBbc1): 825
- SPOT peptide array binding signal intensity (CaBem1-D1): 13
- SPOT peptide array binding signal intensity (CaBzz1-D1): 1530
- SPOT peptide array binding signal intensity (CaBzz1-D2): 388
- SPOT peptide array binding signal intensity (CaCyk3): 36.5
- SPOT peptide array binding signal intensity (CaFus1): 42
- SPOT peptide array binding signal intensity (CaHof1): 1.5
- SPOT peptide array binding signal intensity (CaHse1): 0.5
- SPOT peptide array binding signal intensity (CaLsb1): 0.5
- SPOT peptide array binding signal intensity (CaLsb4): ≤ 0
- SPOT peptide array binding signal intensity (CaMyo5): 0.5
- SPOT peptide array binding signal intensity (CaNbp2): 27
- SPOT peptide array binding signal intensity (CaRvs167): ≤ 0
- SPOT peptide array binding signal intensity (CaRvs167-3): 3.5
- SPOT peptide array binding signal intensity (CaSho1): 29.5
- SPOT peptide array binding signal intensity (CaSla1-D1-D2): 130
- SPOT peptide array binding signal intensity (CaSla1-D3): 230
- SPOT peptide array binding signal intensity (ScAbp1): 234
- SPOT peptide array binding signal intensity (ScBbc1): 97.8
- SPOT peptide array binding signal intensity (ScBem1-D1): 15
- SPOT peptide array binding signal intensity (ScBzz1-D1): 48.5
- SPOT peptide array binding signal intensity (ScBzz1-D2): 72
- SPOT peptide array binding signal intensity (ScCyk3): 1
- SPOT peptide array binding signal intensity (ScFus1): 6.5
- SPOT peptide array binding signal intensity (ScHof1): 1.75
- SPOT peptide array binding signal intensity (ScHse1): 13
- SPOT peptide array binding signal intensity (ScLsb1): 2.5
- SPOT peptide array binding signal intensity (ScLsb2): 0.5
- SPOT peptide array binding signal intensity (ScLsb3): 1400
- SPOT peptide array binding signal intensity (ScLsb4): 5
- SPOT peptide array binding signal intensity (ScMyo3): 5.25
- SPOT peptide array binding signal intensity (ScMyo5): ≤ 0
- SPOT peptide array binding signal intensity (ScNbp2): 51
- SPOT peptide array binding signal intensity (ScPex13): 133
- SPOT peptide array binding signal intensity (ScRvs167): 3.33
- SPOT peptide array binding signal intensity (ScSho1): 41
- SPOT peptide array binding signal intensity (ScSla1-D1-D2): 57.5
- SPOT peptide array binding signal intensity (ScSla1-D3): 28
- SPOT peptide array binding signal intensity (SpAbp1-D1): 85
- SPOT peptide array binding signal intensity (SpBbc1): 5.5
- SPOT peptide array binding signal intensity (SpBzz1-D1): 320
- SPOT peptide array binding signal intensity (SpBzz1-D2): 2
- SPOT peptide array binding signal intensity (SpCyk3): ≤ 0
- SPOT peptide array binding signal intensity (SpHof1): 1.5
- SPOT peptide array binding signal intensity (SpHof1-2): 10.5
- SPOT peptide array binding signal intensity (SpHof1-3): 25
- SPOT peptide array binding signal intensity (SpHse1): 16.2
- SPOT peptide array binding signal intensity (SpLsb1): 12.5
- SPOT peptide array binding signal intensity (SpLsb4): 332
- SPOT peptide array binding signal intensity (SpMyo1): 8
- SPOT peptide array binding signal intensity (SpNbp2): 5
- SPOT peptide array binding signal intensity (SpPex13): 7
- SPOT peptide array binding signal intensity (SpRvs167): ≤ 0
- SPOT peptide array binding signal intensity (SpSla1-D1-D2): 5
- SPOT peptide array binding signal intensity (SpSla1-D3): 1
